# Laboratory results: the supplement of paper PMC10037445
# “And” between values parts separate entries of the source, which are not always exact repeats. Equal values may be shown once. In all, about 2,900 compounds were measured (“IRF Lucia reporter activity, fold change vs agonist alone”: median about 0.9, highest 2% from about 2.8 on). For the sample, the highest values were picked, then their nearest neighbours and some compounds at random.
# Key:
# RAW-Dual [1] = experiment: IRF Lucia reporter activity, fold change vs agonist alone; higher = enhanced IRF activity; conditions: agonist: MPLA (TLR4) […]
# Procedure, shortened: (§1)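 RAW-Dual macrophages were seeded in DMEM at 50,000 cells/well in 384-well plates, given 50 nL of library stock by pin tool, and given a PRR agonist 1 h later. Plates were held at 37 °C, 5% CO2 for 20 hours, after which supernatant was read for IRF by QuantiLuc luminescence and for NF-κB by QuantiBlue absorbance at 620 nm. Reporter activity is expressed as fold change over wells that received agonist alone. A well was called cytotoxic when IncuCyte confluency fell below 70% of agonist controls in both mask sets.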
# RAW-Dual [2] = experiment: IRF Lucia reporter activity, fold change vs agonist alone; cytotoxicity flag (confluency mask): not cytotoxic; higher = enhanced IRF activity
# Procedure, shortened: as §1
# RAW-Dual [3] = experiment: IRF Lucia reporter activity, fold change vs agonist alone; cytotoxicity flag (confluency mask): cytotoxic (confluency <70% of control); higher = enhanced IRF activity
# Procedure, shortened: as §1
# [4] = library stock concentration (final ~1000-fold dilution): 10 mM, cytotoxicity flag (confluency mask): not cytotoxic
# [5] = agonist: 3'3'-cGAMP (STING) 10 ug/mL
# [6] = library stock concentration (final ~1000-fold dilution): 10 mM water, cytotoxicity flag (confluency mask): not cytotoxic
smiles,measurement,setting,value
CC(C)N(CCC(c1ccccc1)c1cc(CO)ccc1O)C(C)C (stereo not given),IRF Lucia reporter activity,RAW-Dual [1]; [4],0.986
CC(C)N(CCC(c1ccccc1)c1cc(CO)ccc1O)C(C)C (stereo not given) (library stock concentration (final ~1000-fold dilution): 10 mM),IRF Lucia reporter activity,RAW-Dual [2]; [5],0.857
same,IRF Lucia reporter activity,RAW-Dual [2]; agonist: LPS (TLR4) 0.1 ug/mL,0.982
CCCC1CC(C(=O)NC(C(C)Cl)C2OC(SC)C(OP(=O)(O)O)C(O)C2O)N(C)C1 (stereo not given),IRF Lucia reporter activity,RAW-Dual [1]; [6],1.42
CCCC1CC(C(=O)NC(C(C)Cl)C2OC(SC)C(OP(=O)(O)O)C(O)C2O)N(C)C1 (stereo not given) (library stock concentration (final ~1000-fold dilution): 10 mM water),IRF Lucia reporter activity,RAW-Dual [2]; [5],1.23
same,IRF Lucia reporter activity,RAW-Dual [2]; agonist: LPS (TLR4) 0.1 ug/mL,0.95
COC(=O)C1=C(C)NC(C)=C(C(=O)OC)C1c1ccccc1[N+](=O)[O-] (library stock concentration (final ~1000-fold dilution): 10 mM),IRF Lucia reporter activity,RAW-Dual [2]; [5],0.606
same,IRF Lucia reporter activity,RAW-Dual [2]; agonist: LPS (TLR4) 0.1 ug/mL,0.554
COC(=O)C1=C(C)NC(C)=C(C(=O)OC)C1c1ccccc1[N+](=O)[O-],IRF Lucia reporter activity,RAW-Dual [1]; [4],0.406
CCCC(=O)OCOC(=O)C1=C(C)NC(C)=C(C(=O)OC)C1c1cccc(Cl)c1Cl (stereo not given) (library stock concentration (final ~1000-fold dilution): 10 mM),IRF Lucia reporter activity,RAW-Dual [2]; [5],1.02
same,IRF Lucia reporter activity,RAW-Dual [2]; agonist: LPS (TLR4) 0.1 ug/mL,0.873
CCOC(=O)C1=C(C)NC(C)=C(C(=O)OC)C1c1cccc(Cl)c1Cl (stereo not given),IRF Lucia reporter activity,RAW-Dual [1]; [4],1.08
CCCC(=O)OCOC(=O)C1=C(C)NC(C)=C(C(=O)OC)C1c1cccc(Cl)c1Cl (stereo not given),IRF Lucia reporter activity,RAW-Dual [1]; [4],0.992
CCOC(=O)C1=C(COCCN)NC(C)=C(C(=O)OC)C1c1ccccc1Cl.O=S(=O)(O)c1ccccc1 (stereo not given) (library stock concentration (final ~1000-fold dilution): 10 mM),IRF Lucia reporter activity,RAW-Dual [3]; [5],1.02
same,IRF Lucia reporter activity,RAW-Dual [3]; agonist: LPS (TLR4) 0.1 ug/mL,3.19
CCOC(=O)C1=C(COCCN)NC(C)=C(C(=O)OC)C1c1ccccc1Cl.O=S(=O)(O)c1ccccc1 (stereo not given),IRF Lucia reporter activity,"RAW-Dual [1]; library stock concentration (final ~1000-fold dilution): 10 mM, cytotoxicity flag (confluency mask): cytotoxic (confluency <70% of control)",3.36
CCOC(=O)C1=C(COCCN)NC(C)=C(C(=O)OC)C1c1ccccc1Cl (stereo not given) (library stock concentration (final ~1000-fold dilution): 10 mM),IRF Lucia reporter activity,RAW-Dual [3]; [5],0.715 and 0.401
same,IRF Lucia reporter activity,RAW-Dual [3]; agonist: LPS (TLR4) 0.1 ug/mL,2.55 and 2.72
CCOC(=O)C1=C(C)NC(C)=C(C(=O)OC)C1c1cccc(Cl)c1Cl (stereo not given) (library stock concentration (final ~1000-fold dilution): 10 mM),IRF Lucia reporter activity,RAW-Dual [2]; [5],1.31
same,IRF Lucia reporter activity,RAW-Dual [2]; agonist: LPS (TLR4) 0.1 ug/mL,1.17
COC(=O)C1=C(C)NC(C)=C(C(=O)OCC(C)C)C1c1ccccc1[N+](=O)[O-] (stereo not given) (library stock concentration (final ~1000-fold dilution): 10 mM),IRF Lucia reporter activity,RAW-Dual [2]; [5],0.585
same,IRF Lucia reporter activity,RAW-Dual [2]; agonist: LPS (TLR4) 0.1 ug/mL,0.872
COC(=O)C1=C(C)NC(C)=C(C(=O)OCC(C)C)C1c1ccccc1[N+](=O)[O-] (stereo not given),IRF Lucia reporter activity,RAW-Dual [1]; [4],0.508
Cc1cccc(Nc2nc(NC3CCCCC3N)ncc2C(N)=O)c1.Cl.Cl (stereo not given) (library stock concentration (final ~1000-fold dilution): 10 mM),IRF Lucia reporter activity,RAW-Dual [3]; [5],0.0182
same,IRF Lucia reporter activity,RAW-Dual [3]; agonist: LPS (TLR4) 0.1 ug/mL,0.0241
CS(=O)(=O)O.Cc1ccc(N(CC2=NCCN2)c2cccc(O)c2)cc1,IRF Lucia reporter activity,RAW-Dual [1]; [4],0.907
CS(=O)(=O)O.Cc1ccc(N(CC2=NCCN2)c2cccc(O)c2)cc1 (library stock concentration (final ~1000-fold dilution): 10 mM),IRF Lucia reporter activity,RAW-Dual [2]; [5],0.803
same,IRF Lucia reporter activity,RAW-Dual [2]; agonist: LPS (TLR4) 0.1 ug/mL,0.89
C[N+](C)(C)NCCC(=O)O (library stock concentration (final ~1000-fold dilution): 10 mM water),IRF Lucia reporter activity,RAW-Dual [2]; [5],1.05
same,IRF Lucia reporter activity,RAW-Dual [2]; agonist: LPS (TLR4) 0.1 ug/mL,0.979
C[N+](C)(C)NCCC(=O)O,IRF Lucia reporter activity,RAW-Dual [1]; [6],1.25
C[C@@H]1O[C@@H](O[C@H]2C(=O)c3c(O)cc(O)cc3O[C@@H]2c2ccc(O)cc2)[C@H](O)[C@H](O)[C@H]1O (library stock concentration (final ~1000-fold dilution): 10 mM),IRF Lucia reporter activity,RAW-Dual [2]; [5],0.228
same,IRF Lucia reporter activity,RAW-Dual [2]; agonist: LPS (TLR4) 0.1 ug/mL,1.17
COc1nc2ccc(Br)cc2cc1C(c1ccccc1)C(O)(CCN(C)C)c1cccc2ccccc12.O=C(O)/C=C/C(=O)O (stereo not given) (library stock concentration (final ~1000-fold dilution): 10 mM),IRF Lucia reporter activity,RAW-Dual [2]; [5],0.888
same,IRF Lucia reporter activity,RAW-Dual [2]; agonist: LPS (TLR4) 0.1 ug/mL,0.812
COc1nc2ccc(Br)cc2cc1C(c1ccccc1)C(O)(CCN(C)C)c1cccc2ccccc12.O=C(O)/C=C/C(=O)O (stereo not given),IRF Lucia reporter activity,RAW-Dual [1]; [4],0.751
Cc1cc(Nc2ccc(NC(=O)c3ccc(Nc4ccnc5ccccc45)cc3)cc2)nc(N)n1 (library stock concentration (final ~1000-fold dilution): 10 mM),IRF Lucia reporter activity,RAW-Dual [2]; [5],1.65
same,IRF Lucia reporter activity,RAW-Dual [2]; agonist: LPS (TLR4) 0.1 ug/mL,2.84
CC(=O)Nc1ccc(C(=O)Nc2ccccc2N)cc1,IRF Lucia reporter activity,RAW-Dual [1]; [4],0.418
CNCc1ccc(C)c(NC(=O)c2ccc(Nc3nc(-c4ccccc4)c4ccccc4n3)cc2)c1,IRF Lucia reporter activity,RAW-Dual [1]; [4],1.01
CNCc1ccc(C)c(NC(=O)c2ccc(Nc3nc(-c4ccccc4)c4ccccc4n3)cc2)c1 (library stock concentration (final ~1000-fold dilution): 10 mM),IRF Lucia reporter activity,RAW-Dual [2]; [5],0.995
same,IRF Lucia reporter activity,RAW-Dual [2]; agonist: LPS (TLR4) 0.1 ug/mL,1.04
Cc1cc(Nc2ccc(NC(=O)c3ccc(Nc4ccnc5ccccc45)cc3)cc2)nc(N)n1,IRF Lucia reporter activity,RAW-Dual [1]; [4],3.15
CC(=O)Nc1ccc(C(=O)Nc2ccccc2N)cc1 (library stock concentration (final ~1000-fold dilution): 10 mM),IRF Lucia reporter activity,RAW-Dual [2]; [5],0.557
same,IRF Lucia reporter activity,RAW-Dual [2]; agonist: LPS (TLR4) 0.1 ug/mL,0.424
